# Assay results taken from the supplement of paper PMC8728848.
# Shown is part of a subset that was picked to be rich in the strongest signals.
# Columns and labels:
# Assay in all cases: glycan array binding signal (z-score within array); higher = stronger binding
# Conditions in all cases: glycan notation: IUPAC condensed, linker removed
# [1] = target: Gal(b1-4)GlcNAc(b1-3)Gal(b1-4)GlcNAc(b1-3)Gal(b1-4)GlcNAc(b1-3)Gal(b1-4)GlcNAc(b1-3)Gal(b1-4)GlcNAc(b1-2)[Gal(b1-4)GlcNAc(b1-3)Gal(b1-4)GlcNAc(b1-3)Gal(b1-4)GlcNAc(b1-3)Gal(b1-4)GlcNAc(b1-3)Gal(b1-4)GlcNAc(b1-6)]Man(a1-6)[Gal(b1-4)GlcNAc(b1-3)Gal(b1-4)GlcNAc(b1-3)Gal(b1-4)GlcNAc(b1-3)Gal(b1-4)GlcNAc(b1-3)Gal(b1-4)GlcNAc(b1-2)Man(a1-3)]Man(b1-4)GlcNAc(b1-4)[Fuc(a1-6)]GlcNAc
# Method in brief: (§1)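 The Consortium for Functional Glycomics database supplied 3228 glycan arrays, of which those lacking an available protein sequence were dropped. The binding signal, a within-array Z-score, was averaged across arrays of the same protein sequence and across linkers. Negative scores can be read as non-binding.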
# [2] = target: Gal(b1-4)GlcNAc(b1-3)Gal(b1-4)[Fuc(a1-3)]GlcNAc(b1-3)Gal(b1-4)[Fuc(a1-3)]GlcNAc
# Method in brief: as §1
# [3] = target: Gal(b1-4)GlcNAc(b1-3)[Gal(b1-4)GlcNAc(b1-6)]Gal(b1-4)GlcNAc
# Method in brief: as §1
# [4] = target: Gal(b1-4)GlcNAc(b1-6)GalNAc
# Method in brief: as §1
# [5] = target: Gal(b1-4)GlcNAc(b1-6)[Gal(b1-3)]GalNAc
# Method in brief: as §1
# [6] = target: Gal3S(b1-4)Glc6S
# Method in brief: as §1
# [7] = target: GalNAc(a1-3)Gal
# Method in brief: as §1
# [8] = target: GalNAc(b1-3)Gal(a1-4)Gal(b1-4)GlcNAc
# Method in brief: as §1
# [9] = target: GalNAc(b1-4)Gal(b1-4)Glc
# Method in brief: as §1
# [10] = target: GalNAc3S(b1-4)GlcNAc3S
# Method in brief: as §1
# [11] = target: GlcA(b1-3)Gal
# Method in brief: as §1
# [12] = target: GlcNAc(a1-4)Gal(b1-4)GlcNAc(b1-3)Gal(b1-4)Glc
# Method in brief: as §1
# [13] = target: GlcNAc(a1-4)Gal(b1-4)GlcNAc(b1-3)Gal(b1-4)[Fuc(a1-3)]GlcNAc(b1-3)Gal(b1-4)[Fuc(a1-3)]GlcNAc
# Method in brief: as §1
# [14] = target: GlcNAc(b1-3)Gal(b1-4)GlcNAc(b1-2)Man(a1-3)[GlcNAc(b1-3)Gal(b1-4)GlcNAc(b1-2)Man(a1-6)]Man(b1-4)GlcNAc(b1-4)[Fuc(a1-6)]GlcNAc
# Method in brief: as §1
# [15] = target: GlcNAc(b1-3)Gal(b1-4)GlcNAc(b1-3)Gal(b1-4)GlcNAc(b1-3)Gal(b1-4)GlcNAc(b1-2)Man(a1-3)[GlcNAc(b1-3)Gal(b1-4)GlcNAc(b1-3)Gal(b1-4)GlcNAc(b1-3)Gal(b1-4)GlcNAc(b1-2)Man(a1-6)]Man(b1-4)GlcNAc(b1-4)GlcNAc
# Method in brief: as §1
# [16] = target: GlcNAc(b1-3)Gal(b1-4)GlcNAc(b1-6)[Gal(b1-3)]GalNAc
# Method in brief: as §1
# [17] = target: GlcNAc(b1-4)Gal(b1-4)GlcNAc
# Method in brief: as §1
# [18] = target: Kdn(a2-3)Gal(b1-3)GalNAc
# Method in brief: as §1
# [19] = target: Man(a1-2)Man(a1-2)Man(a1-3)Man
# Method in brief: as §1
# [20] = target: Man(a1-3)[Man(a1-6)]Man(a1-6)[Man(a1-3)]Man(b1-4)GlcNAc(b1-4)GlcNAc
# Method in brief: as §1
# [21] = target: Neu5Ac(a2-3)Gal(b1-3)GlcNAc(b1-3)Gal(b1-3)GlcNAc
# Method in brief: as §1
# [22] = target: Neu5Ac(a2-3)Gal(b1-3)[Fuc(a1-4)]GlcNAc(b1-3)Gal(b1-4)[Fuc(a1-3)]GlcNAc
# Method in brief: as §1
# [23] = target: Neu5Ac(a2-3)Gal(b1-4)Glc
# Method in brief: as §1
# [24] = target: Neu5Ac(a2-3)Gal(b1-4)GlcNAc(b1-3)Gal(b1-4)GlcNAc(b1-3)Gal(b1-4)GlcNAc
# Method in brief: as §1
# [25] = target: Neu5Ac(a2-3)Gal(b1-4)GlcNAc(b1-3)[Neu5Ac(a2-3)Gal(b1-4)GlcNAc(b1-6)]GalNAc
# Method in brief: as §1
binder,measurement,setting,value
PX9937F-bfa-516-16-516 (Bacteroides fragilis) (protein) LDIDPTSSIADSNYWKTEAQFSTFNVGLHALLRECSFNFFLLGEPRADIYGDVPFGGEATQGMERLPFNTINKENTGISNFAGMYKVINQINLMIAKTKETTVLSEAGKNYYLGEAYGMRAYLYFHLLRSWGDVILYLDYTNGASLDLSNLSKAASPAEEVMKQIKEDITASEKGFGSDYSFKYGRYYWSMAATQMLKGEVYLWSGRQMGGGTADYTTAKTALQSIVSNANVSLQDDFSKVFAYNNKDNSEIIFSIRNAKDEYNMWDDRFRQNLVPQQAYMTSTYCNKEGVSFKDLPEGQLNGLIRLQIRYDLYNKAFRDGDTRKDASMTAVYQKQQDGTVKYIAPFCNKYQGVLLDGASQRSFLNDYPIYRYADCLLLLAEAKALLGEDPTAEINQVRERAYGKEFFEANKATLAYPNDKGDFYTDNKYMSGDEDPLEAILKERMREFMFEGKRWYDLRLLGADYVTKRTSAVATRLLWPINESVLTDNPALKQTPGYQN,glycan array binding signal (z-score),[1],20.8
same,glycan array binding signal (z-score),[2],-0.12
same,glycan array binding signal (z-score),[3],-0.235
same,glycan array binding signal (z-score),[4],0.084
same,glycan array binding signal (z-score),[5],0.054
same,glycan array binding signal (z-score),[6],-0.009
same,glycan array binding signal (z-score),[7],0.114
same,glycan array binding signal (z-score),[8],1.48
same,glycan array binding signal (z-score),[9],1.77
same,glycan array binding signal (z-score),[10],-0.23
same,glycan array binding signal (z-score),[11],-0.361
same,glycan array binding signal (z-score),[12],-0.323
same,glycan array binding signal (z-score),[13],0.511
same,glycan array binding signal (z-score),[14],1.82
same,glycan array binding signal (z-score),[15],0.988
same,glycan array binding signal (z-score),[16],-0.127
same,glycan array binding signal (z-score),[17],-0.271
same,glycan array binding signal (z-score),[18],-0.345
same,glycan array binding signal (z-score),[19],-0.273
same,glycan array binding signal (z-score),[20],0.247
same,glycan array binding signal (z-score),[21],-0.249
same,glycan array binding signal (z-score),[22],-0.15
same,glycan array binding signal (z-score),[23],-0.325
same,glycan array binding signal (z-score),[24],-0.282
same,glycan array binding signal (z-score),[25],-0.202
